Laboratory results from PubChem BioAssay.

Assay: binders of probe aFGF10 on microarray, primary screen, stem cell growth factor project, biochemical, small-molecule microarray, fluorescence 635/667 (AID 1071);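 note: score merges 667 nm spot intensity and signal to noise from triplicate slides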
Details: higher = more signal

Row | SMILES | composite z-score
1 | COc1ccc(NC(=O)O[C@H]2[C@H](OC(=O)c3cc4ccccc4[nH]3)[C@@H](OC(=O)c3cc4ccccc4[nH]3)[C@@H](OC)O[C@@H]2CO)cc1 | 0.528
2 | C=C(CCCC)C(=O)CC[C@H](OC(=O)c1cccnc1)c1ccc(OCCO)cc1 | 0.149
3 | C=CCN1C(=O)[C@]2(Cc3ccccc3)N=C(c3ccc(OCCCO)cc3)O[C@@H]2c2ccccc21 | -0.0215
4 | CC(=O)NCCCC[C@@H]1NC(=O)[C@H]2C[C@@H](C(=O)NCCCCCNC(=O)CS)[C@@H](c3ccc(O)cc3)N2C1=O | -0.0035
5 | C=CCC(OC(C)=O)[C@@H]1[C@@H](N(Cc2cc3ccccc3o2)C(=O)Cc2ccc(OC)cc2)c2cc(OCCCO)ccc2N1C(=O)c1ccc2ccccc2c1 (stereo not given in full) | 0.0575
6 | CC(c1ccccc1)C(O)C1C=CC2C(=O)N(c3ccccc3)C(=O)C2N1Nc1ccccc1 (stereo not given) | 1.13
7 | COc1ccc([C@H]2C[C@H]3C(Br)=C[C@@]2(CO)C(=O)[C@]32CO2)cc1 | 0.0327
8 | COCCOC(=O)N1C(=O)[C@@]2(c3cc(C#CCCO)ccc31)[C@H](c1ccc(OCCO)cc1)N1[C@H](c3ccccc3)[C@H](c3ccccc3)OC(=O)[C@H]1[C@@H]2C(N)=O | 0.916
9 | CCCCN1CC=CC23O[C@@H]4/C=C\CCCOC(=O)C4[C@H]2C(=O)N(CCCCCO)[C@@H]3C1=O (stereo not given in full) | -0.0739
10 | NCCCCCCNC(=O)[C@H]1C[C@H]2C(=O)N[C@@H](Cc3ccccc3)C(=O)N2[C@H]1c1cccc(OCCO)c1 | 0.534
11 | COc1ccc([Si](C)(C)[C@@H]2[C@@H](CCn3cc(CCO)nn3)O[C@]3(C(=O)N(Cc4cccc(N5C(=O)c6cccc7cccc5c67)c4)c4ccccc43)[C@H]2C)cc1 | 0.359
12 | CC(=O)Nc1cc(Br)ccc1C(=O)NCc1ccccc1 | -0.0284
13 | CCCCCN1CC=CC23O[C@@H]4C=CCOC(=O)[C@@H]4[C@H]2C(=O)N(C(C)CO)[C@@H]3C1=O (stereo not given in full) | -0.109
14 | CCOC(=O)C1=C[C@@H](C(C)C)N(S(=O)(=O)c2ccc(C)cc2)[C@H]1c1ccccc1F | 0.817
15 | CS(=O)(=O)CCOC(=O)C1=CC(CCCO)=CC(C2CC2)N(Cc2cc3c(cc2Br)OCO3)C=C1C(=O)OCCS(C)(=O)=O (stereo not given) | 0.142
16 | Cc1c(NC(=O)/C(C#N)=C/c2cccc([N+](=O)[O-])c2)c(=O)n(-c2ccccc2)n1C | 0.0969
17 | C=CCN1Cc2ccccc2[C@@H]2OC(c3ccc(OCCCO)cc3)=N[C@]2(CCS(=O)(=O)c2ccccc2)C1=O | 0.345
18 | C=CCNC(=O)[C@@H]1[C@H]2C(=O)O[C@H](c3ccccc3)[C@H](c3ccccc3)N2[C@H](c2ccc(OCCO)cc2)[C@@]12C(=O)N(C(=O)OCCOC)c1ccc(C#CCC(C(=O)OC)C(=O)OC)cc12 | 1.05

Row | SMILES | composite z-score
19 | CN1C(=O)C2C=CC(C(O)C=Cc3ccc([N+](=O)[O-])cc3)N(Nc3ccccc3)C2C1=O (stereo not given) | 0.497
20 | COCCOC(=O)N1C(=O)[C@@]2(c3cc(C#CC4=CCCCC4)ccc31)[C@H](c1ccc(OCCO)cc1)N1[C@H](c3ccccc3)[C@H](c3ccccc3)OC(=O)[C@H]1[C@@H]2C(=O)N1CCc2cc(OC)c(OC)cc2C1 | 0.666
21 | CC(C)CN1C(=O)[C@@]2(c3ccc([N+](=O)[O-])cc3)CC(=O)N(C3CCCCC3)[C@@H]2c2ccc(CO)cc21 | -0.991
22 | C#CCN1[C@H](/C=C/C2CC2)[C@H](Cc2ccccc2)OC(=O)[C@@H]1Cc1ccccc1 | -0.0377
23 | COc1ccccc1CN1C(=O)c2ccccc2[C@@]2(Cc3ccccc3N(CCCN(C)C)C2=O)[C@@H]1c1ccc(CO)cc1 | -0.0231
24 | COC(=O)[C@@]1(CCC(=O)OC(C)(C)C)N=C(c2ccc(OCCCO)cc2)O[C@H]1c1ccccc1 | -0.0016
25 | O=C(O)[C@@]1(CCS(=O)(=O)c2ccccc2)N=C(c2ccc(OCCCO)cc2)O[C@H]1c1ccccc1 | -0.029
26 | C=CCN(Cc1ccccc1)C(=O)C(c1cccs1)N(C(=O)/C=C\C(=O)O)c1ccc(CCOCCO)cc1 (stereo not given) | -0.865
27 | CC(C)NC(=O)[C@@H]1c2ccccc2C(=O)N(C(C)C)[C@H]1c1ccc(CO)cc1 | -0.057
28 | C=CCC(OC(C)=O)[C@@H]1[C@@H](N(Cc2ccc(-c3cccc(C(F)(F)F)c3)o2)C(=O)c2cccc3ccccc23)c2cc(OCCCO)ccc2N1C(=O)Cc1ccc2ccccc2c1 (stereo not given in full) | 0.2
29 | COc1ccc([Si](C)(C)[C@@H]2[C@@H](CCn3cc([C@H](O)c4ccccc4)nn3)O[C@]3(C(=O)N(Cc4cccc(N5CCC5=O)c4)c4ccccc43)[C@H]2C)cc1 | 0.232
30 | O=C(NCCN1CCOCC1)[C@@H]1c2ccccc2C(=O)N(Cc2cc(C(F)(F)F)cc(C(F)(F)F)c2)[C@H]1c1ccc(CO)cc1 | -0.214
31 | C=C(CCCC)/C(=C/C[C@H](OC(C)=O)c1ccccc1OCCO)c1cnc2ccccc2c1 | 0.506
32 | COC(=O)[C@@]1(Cc2ccc(OC)cc2)[C@H]2c3cc(C(=O)N4CCCC4)n(CCc4ccc(O)c(O)c4)c3C[C@H]2CN1C(=O)c1ccccc1 | 0.0359
33 | Cc1ccc(S[C@]2(C(=O)NCC(C)C)CC(=O)N(Cc3cc(C(F)(F)F)cc(C(F)(F)F)c3)[C@@H]2c2ccc(CO)cc2)cc1 | -0.272
34 | O=C(NC1CC1)[C@@H]1c2ccccc2C(=O)N(C2Cc3ccccc3C2)[C@H]1c1ccc(CO)cc1 | 0.139
35 | O=C1OCCC=C[C@H]2OC34C=CCN(CCN5CCOCC5)C(=O)[C@H]3N(CCCCCO)C(=O)[C@@H]4C12 (stereo not given in full) | 0.0681
